Source: PubChem BioAssay (Tox21)
Values without a mark were called inactive. Inconclusive results are not listed. Entries that show only a call come without a potency. Calls of active or inactive are those of the source. Unless noted, calls follow the shape of the dose curve; as a rule, active = well fitted curve in the direction sought with a large enough effect in the repeat runs; inconclusive = weak or mixed curves; inactive = no such curve, though single readings can be large; an effect the other way counts as inactive or inconclusive.

How the values were obtained:
[1] = A CellTox Green Cytotoxicity Assay to monitor cytotoxicity in HEK293 cells - 32 hour (AID 1224881); also: nearly all actives have a fitted effect of over 40% in size; also: potency is read from the fitted curve at half-maximal effect
Outline: (§1)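 Tox21 screen in HEK293: membrane-impermeant cyanine dye fluoresces on binding dead-cell DNA; compound pinned 5 h post-seeding, plates held at 37 C, signal read repeatedly through 40 h.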

[2] = A CellTox Green Cytotoxicity Assay to monitor cytotoxicity in HepG2 cells - 0 hour (AID 1224882); also: nearly all actives have a fitted effect of over 35% in size; also: potency is read from the fitted curve at half-maximal effect
Outline: (§2)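 Measurements at 0, 8, 16, 24, 32 and 40 h of treatment captured CellTox Green fluorescence in HepG2 cells that had been co-plated with reagent and preincubated 5 h at 37 C/5% CO2.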

[3] = A CellTox Green Cytotoxicity Assay to monitor cytotoxicity in HepG2 cells - 32 hour (AID 1224883); also: nearly all actives have a fitted effect of over 50% in size; also: potency is read from the fitted curve at half-maximal effect
Outline: as §2

[4] = qHTS RealTime-Glo MT Cell Viability Assay in HEK293 cells - 24 hour (AID 1224886); also: top concentration of the series differs between compounds; nearly all actives have a fitted effect of over 50% in size
Outline: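 Luminescence generated by NanoLuc from substrate produced by living HEK293 cells served as the viability signal. Each value reflects the reading at its stated time point during continuous 40 h compound exposure at 37 C.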

[5] = A CellTox Green Cytotoxicity Assay to monitor cytotoxicity in HEK293 cells - 16 hour (AID 1224888); also: nearly all actives have a fitted effect of over 35% in size; also: potency is read from the fitted curve at half-maximal effect
Outline: as §1

[6] = qHTS RealTime-Glo MT Cell Viability Assay in HepG2 cells - 0 hour (AID 1224889); also: nearly all actives have a fitted effect of over 50% in size; also: potency is read from the fitted curve at half-maximal effect
Outline: (§3)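 Tox21 10K library screened in qHTS format on HepG2 cells carrying RealTime-Glo reagents. Compounds were added after a 5 h preincubation, and the luminescent signal from continuous culture was measured repeatedly during 40 h treatment.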

[7] = A CellTox Green Cytotoxicity Assay to monitor cytotoxicity in HepG2 cells - 8 hour (AID 1224890); also: nearly all actives have a fitted effect of over 45% in size; also: potency is read from the fitted curve at half-maximal effect
Outline: as §2

[8] = qHTS assay to identify small molecule antagonists of the estrogen receptor alpha (ER-alpha) signaling pathway using the BG1 cell line in the presence of 0.1 nM 17-beta-estradiol - cell viability counter screen (AID 1259241); also: nearly all actives have a fitted effect of over 40% in size
Outline: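 Live-cell protease activity (CellTiter-Fluor fluorescence, 30 min) was read in the same wells after VM7Luc4E2 cells had been exposed to compounds with 0.1 nM 17beta-estradiol for 22 hr at 37C.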

[9] = molecular target: Estrogen receptor (Homo sapiens) (UniProt P03372); experiment: qHTS assay to identify small molecule antagonists of the estrogen receptor alpha (ER-alpha) signaling pathway using the BG1 cell line in the presence of 0.1 nM 17-beta-estradiol (AID 1259244); also: nearly all actives have a fitted effect of over 50% in size
Outline: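 Compounds were tested against 0.1 nM (final) 17beta-estradiol in VM7Luc4E2 cells, which express full-length ER-alpha and an ERE-luciferase reporter; luminescence was recorded following 22 h exposure.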

[10] = qHTS assay to identify small molecule HDAC inhibitors (AID 1259364); also: potency is read from the fitted curve at half-maximal effect;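 also: wild-type HCT-116 cells with endogenous class I/II HDAC activity; nearly all actives have a fitted effect of over 45% in size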
Outline: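 Screening used wild-type human colon HCT-116 cells incubated overnight, dosed with compounds for 2 hours, and assayed with a homogeneous luminogenic HDAC I/II reagent for 30 minutes at room temperature.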

[11] = qHTS assay to identify small molecule HDAC inhibitors - cell viability counter screen (AID 1259365)
Outline: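 HCT-116 (wild type), 1,500 cells/well, overnight 37C/5% CO2; compound in DMSO 2hr; CellTiter-Glo 30min RT; luminescence read.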

[12] = qHTS assay to identify small molecule agonists of the sonic hedgehog signaling (Shh) pathway - cell viability counter screen (AID 1259366); also: nearly all actives have a fitted effect of over 50% in size; also: potency is read from the fitted curve at half-maximal effect
Outline: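 CellTiter-Fluor fluorescence read-out, 1 hr at 37C, added after 23hr compound exposure. Cells: 3T3 Gli1-Luc, an NIH/3T3 clone with stably integrated Gli1-Luc reporter, plated 4hr before compound.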

[13] = qHTS assay to identify small molecule antagonists of the sonic hedgehog signaling (Shh) pathway - cell viability counter screen (AID 1259367); also: nearly all actives have a fitted effect of over 55% in size
Outline: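 CellTiter-Fluor signal in conditioned medium-stimulated 3T3 Gli1-Luc cells, 23 hr compound exposure, 37C.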

[14] = qHTS assay to identify small molecule agonists of the sonic hedgehog signaling (Shh) pathway (AID 1259368; calls by dose curve;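 also: NIH/3T3-derived 3T3Gli1-Luc cells carrying a stable Gli1-driven firefly luciferase reporter; series mostly up to about 92 µM; nearly all actives have a fitted effect of over 15% in size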)
Outline: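 Hedgehog pathway agonism scored by increased firefly luciferase luminescence in 3T3Gli1-Luc cells treated 24 hr at 37 C; detection used a 30 min room-temperature reagent incubation.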

[15] = qHTS RealTime-Glo MT Cell Viability Assay in HepG2 cells - 16 hour (AID 1224885); also: nearly all actives have a fitted effect of over 50% in size
Outline: as §3

[16] = qHTS RealTime-Glo MT Cell Viability Assay in HEK293 cells - 8 hour (AID 1224887)
Outline: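 HEK293 + NanoLuc + prosubstrate, 600 cells/well; 5 h, 37 C/5% CO2; compound 23 nL in DMSO by pintool; 37 C; luminescence read at 0, 8, 16, 24, 32 and 40 h time points.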

[17] = qHTS assay to identify small molecule antagonists of the androgen receptor (AR) signaling pathway using the MDA cell line in the presence of 0.5 nM R1881 - cell viability counter screen (AID 1259242); also: nearly all actives have a fitted effect of over 45% in size
Outline: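 Concentration-response screen of compounds for toxicity in MDA-kb2 reporter cells: 16 hr at 37C with 0.5 nM R1881, endpoint live-cell protease fluorescence measured in the reporter wells.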

[18] = molecular target: Androgen receptor (Homo sapiens) (UniProt P10275); experiment: qHTS assay to identify small molecule antagonists of the androgen receptor (AR) signaling pathway using the MDA cell line in the presence of 0.5 nM R1881 (AID 1259243); also: nearly all actives have a fitted effect of over 50% in size
Outline: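 With R1881 held at 0.5 nM (final), compound effects on MMTV-luciferase expression in MDA-kb2 cells were scored by luminescence after a 16 hr, 37C incubation.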

[19] = qHTS assay to identify small molecule phospholipidosis (PLD) inducers (AID 1259344; active = well fitted curve in the direction sought with a large enough effect; an effect the other way counts as inactive or inconclusive)
Outline: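 Accumulated phospholipid, stained red by LipidTOX during 24 h compound treatment of HepG2 cells at 37 C, is quantified from images as pit number and intensity, normalised per cell using Hoechst-stained nuclei.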

[20] = A CellTox Green Cytotoxicity Assay to monitor cytotoxicity in HEK293 cells - 8 hour (AID 1224884); also: nearly all actives have a fitted effect of over 35% in size; also: potency is read from the fitted curve at half-maximal effect
Outline: as §1

Sequence of Androgen receptor (Homo sapiens) (P10275 whole entry, looked up): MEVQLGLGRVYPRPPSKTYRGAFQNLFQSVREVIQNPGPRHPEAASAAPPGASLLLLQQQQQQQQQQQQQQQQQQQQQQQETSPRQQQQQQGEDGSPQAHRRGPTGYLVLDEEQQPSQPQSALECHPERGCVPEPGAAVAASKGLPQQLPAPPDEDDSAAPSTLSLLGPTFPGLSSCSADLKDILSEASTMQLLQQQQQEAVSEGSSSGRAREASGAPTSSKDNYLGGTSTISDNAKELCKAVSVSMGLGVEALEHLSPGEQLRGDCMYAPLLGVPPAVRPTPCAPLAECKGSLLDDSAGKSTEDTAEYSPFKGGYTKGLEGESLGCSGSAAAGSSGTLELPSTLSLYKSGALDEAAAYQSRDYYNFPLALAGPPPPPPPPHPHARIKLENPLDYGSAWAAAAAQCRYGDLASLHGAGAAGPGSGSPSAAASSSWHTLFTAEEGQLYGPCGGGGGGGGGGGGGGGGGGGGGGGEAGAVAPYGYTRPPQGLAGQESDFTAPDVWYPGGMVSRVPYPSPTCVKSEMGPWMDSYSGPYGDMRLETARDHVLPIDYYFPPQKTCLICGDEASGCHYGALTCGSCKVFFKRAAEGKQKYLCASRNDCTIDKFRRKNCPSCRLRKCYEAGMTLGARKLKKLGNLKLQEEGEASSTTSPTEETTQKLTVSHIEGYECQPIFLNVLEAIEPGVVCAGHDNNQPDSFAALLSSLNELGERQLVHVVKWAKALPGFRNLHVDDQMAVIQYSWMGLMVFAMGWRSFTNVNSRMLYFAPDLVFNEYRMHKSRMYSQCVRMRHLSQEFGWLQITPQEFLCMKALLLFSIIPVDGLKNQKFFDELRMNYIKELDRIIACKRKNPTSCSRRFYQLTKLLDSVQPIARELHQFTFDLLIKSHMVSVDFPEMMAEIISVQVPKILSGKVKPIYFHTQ
Sequence of Estrogen receptor (Homo sapiens) (P03372 whole entry, looked up): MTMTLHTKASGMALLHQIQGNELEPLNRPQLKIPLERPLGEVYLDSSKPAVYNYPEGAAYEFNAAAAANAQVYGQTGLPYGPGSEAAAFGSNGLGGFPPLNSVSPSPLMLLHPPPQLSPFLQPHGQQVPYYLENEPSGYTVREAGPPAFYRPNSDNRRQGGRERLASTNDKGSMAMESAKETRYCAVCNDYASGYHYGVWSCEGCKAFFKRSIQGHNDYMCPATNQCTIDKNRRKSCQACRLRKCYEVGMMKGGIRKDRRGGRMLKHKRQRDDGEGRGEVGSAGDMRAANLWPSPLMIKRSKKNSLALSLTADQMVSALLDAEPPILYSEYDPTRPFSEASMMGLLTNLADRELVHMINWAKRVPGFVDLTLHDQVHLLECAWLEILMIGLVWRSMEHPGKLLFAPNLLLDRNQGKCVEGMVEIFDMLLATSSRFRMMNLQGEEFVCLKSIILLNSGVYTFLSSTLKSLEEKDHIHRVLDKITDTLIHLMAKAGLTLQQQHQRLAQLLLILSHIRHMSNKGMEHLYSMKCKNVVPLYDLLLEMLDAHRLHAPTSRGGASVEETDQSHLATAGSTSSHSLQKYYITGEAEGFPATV

CCc1c(C(=O)NN2CCCCC2)nn(-c2ccc(Cl)cc2Cl)c1-c1ccc(Br)cc1
Potency [1]: inactive
Potency [2]: inactive
Potency [3]: inactive
Potency [4]: inactive
Potency [5]: inactive
Potency [6]: inactive
Potency [7]: inactive
Potency [8]: inactive
Potency [9]: inactive
Potency [10]: inactive
Potency [11]: inactive
Potency [12]: inactive
Potency [13]: inactive
outcome [14]: inactive

Nc1c(CC(=O)O)cccc1C(=O)c1ccc(Br)cc1
Potency [1]: inactive
Potency [2]: inactive
Potency [3]: inactive
Potency [15]: inactive
Potency [4]: inactive
Potency [16]: inactive
Potency [6]: inactive
Potency [7]: inactive
Potency [8]: inactive
Potency [17]: inactive
Potency [9]: inactive
Potency [10]: inactive
Potency [11]: inactive
Potency [12]: inactive
Potency [13]: inactive
outcome [14]: inactive

S=C([S-])NCCNC(=S)[S-].[Mn+2]
Potency [1]: inactive
Potency [2]: inactive
Potency [3]: inactive
Potency [15]: inactive
Potency [16]: inactive
Potency [5]: inactive
Potency [6]: inactive
Potency [7]: inactive
Potency [8]: inactive
Potency [17]: inactive
Potency [10]: inactive
Potency [11]: inactive
Potency [13]: inactive
outcome [14]: inactive

NC(=O)C(c1ccccc1)(c1ccccc1)[C@@H]1CCN(CCc2ccc3c(c2)CCO3)C1
Potency [1]: 21.3 µM (active)
Potency [2]: 23.9 µM (active)
Potency [3]: 23.9 µM (active)
Potency [15]: inactive
Potency [16]: inactive
Potency [5]: 21.3 µM (active)
Potency [7]: 21.3 µM (active)
Potency [8]: inactive
Potency [17]: inactive
Potency [9]: inactive
Potency [10]: inactive
Potency [11]: inactive
Potency [13]: inactive
outcome [14]: inactive

CC(=O)c1cccc([N+](=O)[O-])c1
Potency [1]: inactive
Potency [2]: inactive
Potency [3]: inactive
Potency [15]: inactive
Potency [4]: inactive
Potency [16]: inactive
Potency [5]: inactive
Potency [6]: inactive
Potency [7]: inactive
Potency [17]: inactive
Potency [9]: inactive
Potency [10]: inactive
Potency [11]: inactive
Potency [12]: inactive
Potency [13]: inactive

CN(C)c1ccc(/C=C/c2ccc([N+](=O)[O-])cc2)cc1
cytotoxicity increase [1]: 15.1% [at 6.97 µM]
cytotoxicity [2]: 4.44% [at 6.97 µM]
cytotoxicity increase [3]: 16% [at 6.97 µM]
activity change, negative = cytotoxic [15]: -7.1% [at 6.97 µM]
activity change, negative = cytotoxicity [4]: -4.06% [at 6.97 µM]
activity change, negative = cytotoxicity [16]: -2.66% [at 6.97 µM]
activity change, negative = cytotoxicity [6]: -8.4% [at 6.97 µM]
cytotoxicity increase [7]: 23.9% [at 6.97 µM]
viability change, negative = cytotoxic [17]: 4% [at 8.39 µM]
Potency [10]: 0.872 µM (active)
activity change, negative = cytotoxicity [11]: -0.457% [at 8.39 µM]
viability change, negative = cytotoxic [13]: 8.12% [at 8.39 µM]
activity change [14]: 7.46% [at 8.39 µM]

CCCn1cnc2c1c(=O)n(CCCCC(C)=O)c(=O)n2C
Potency [1]: inactive
Potency [2]: inactive
Potency [3]: inactive
Potency [15]: inactive
Potency [4]: inactive
Potency [16]: inactive
Potency [6]: inactive
Potency [7]: inactive
Potency [8]: inactive
Potency [17]: inactive
Potency [18]: inactive
Potency [9]: inactive
Potency [19]: inactive
Potency [10]: inactive
Potency [11]: inactive
Potency [12]: inactive
Potency [13]: inactive
outcome [14]: inactive

C=CC1CC2C=CC1C2 (stereo not drawn)
Potency [1]: inactive
Potency [2]: inactive
Potency [3]: inactive
Potency [15]: inactive
Potency [4]: inactive
Potency [16]: inactive
Potency [5]: inactive
Potency [6]: inactive
Potency [7]: inactive
Potency [17]: inactive
Potency [9]: inactive
Potency [10]: inactive
Potency [11]: inactive
Potency [12]: inactive
Potency [13]: inactive
outcome [14]: inactive

OCCNCc1ccccc1
Potency [1]: inactive
Potency [2]: inactive
Potency [3]: inactive
Potency [15]: inactive
Potency [4]: inactive
Potency [16]: inactive
Potency [5]: inactive
Potency [6]: inactive
Potency [7]: inactive
Potency [8]: inactive
Potency [18]: inactive
Potency [9]: inactive
Potency [10]: inactive
Potency [11]: inactive
Potency [12]: inactive
Potency [13]: inactive
outcome [14]: inactive

NS(=O)(=O)c1ccc(N2CCCCS2(=O)=O)cc1
Potency [1]: inactive
Potency [2]: inactive
Potency [3]: inactive
Potency [15]: inactive
Potency [4]: inactive
Potency [16]: inactive
Potency [5]: inactive
Potency [6]: inactive
Potency [7]: inactive
Potency [17]: inactive
Potency [18]: inactive
Potency [9]: inactive
Potency [10]: inactive
Potency [11]: inactive
Potency [12]: inactive
Potency [13]: inactive
outcome [14]: inactive

CCCCCCCCCCCCCCCCOS(=O)(=O)O
Potency [1]: 21.3 µM (active)
Potency [2]: inactive
Potency [20]: 23.9 µM (active)
Potency [15]: inactive
Potency [4]: inactive
Potency [16]: inactive
Potency [6]: inactive
Potency [17]: inactive
Potency [18]: inactive
Potency [9]: inactive
Potency [12]: inactive
Potency [13]: inactive
outcome [14]: inactive

C[C@@H]1C[C@H]2[C@@H]3CCC4=CC(=O)C=C[C@]4(C)[C@@]3(F)[C@@H](O)C[C@]2(C)[C@@]1(O)C(=O)COC(=O)c1ccncc1
Potency [1]: inactive
Potency [2]: inactive
Potency [3]: inactive
Potency [15]: inactive
Potency [4]: inactive
Potency [16]: inactive
Potency [5]: inactive
Potency [6]: 1.07 µM (active)
Potency [7]: inactive
Potency [8]: inactive
Potency [9]: inactive
Potency [10]: inactive
Potency [11]: inactive
Potency [12]: inactive
Potency [13]: inactive

CC(=O)[O][Al]
Potency [1]: inactive
Potency [2]: inactive
Potency [3]: inactive
Potency [15]: inactive
Potency [4]: inactive
Potency [16]: inactive
Potency [5]: inactive
Potency [7]: inactive
Potency [8]: inactive
Potency [17]: inactive
Potency [10]: inactive
Potency [11]: inactive
Potency [12]: inactive
Potency [13]: inactive
outcome [14]: inactive

CCC(C)(C)CC
Potency [1]: inactive
Potency [2]: inactive
Potency [3]: inactive
Potency [15]: inactive
Potency [4]: inactive
Potency [16]: inactive
Potency [5]: inactive
Potency [6]: inactive
Potency [7]: inactive
Potency [8]: inactive
Potency [17]: inactive
Potency [10]: inactive
Potency [11]: inactive
Potency [12]: inactive
Potency [13]: inactive
outcome [14]: inactive

CC(=O)c1ccc2c(c1)N(CCCN1CCC(CCO)CC1)c1ccccc1S2
Potency [1]: 23.9 µM (active)
Potency [2]: inactive
Potency [3]: 23.9 µM (active)
Potency [15]: inactive
Potency [5]: inactive
Potency [7]: inactive
Potency [8]: inactive
Potency [9]: inactive
Potency [10]: inactive
Potency [11]: inactive
Potency [12]: 11.9 µM (active)
outcome [14]: inactive

CC(=O)c1ccc2c(c1)N(CCCN(C)C)c1ccccc1S2
Potency [1]: inactive
Potency [2]: inactive
Potency [20]: inactive
Potency [15]: inactive
Potency [4]: inactive
Potency [16]: inactive
Potency [5]: inactive
Potency [6]: inactive
Potency [7]: inactive
Potency [8]: inactive
Potency [17]: inactive
Potency [9]: inactive
outcome [14]: inactive
